These results are taken from PubChem BioAssay.

A short description of experiment [1]: blockers of polyQ-driven CASP3 activation – cell-based (AID 1583). The note with it: polyglutamine-induced caspase-3 activation, cell assay; stronger effect = higher value;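 tested at 10 µM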.
Experiment [2] can be described thus: yeast 75Q aggregation reduction – 75Q-TubU reporter (AID 1593). To be noted: Yeast 75Q polyglutamine aggregation reporter.
Experiment [3] can be described thus: restoration of touch response, mutant HTT neurons – whole organism, C. elegans mechanosensory neurons, N-terminal huntingtin (AID 1599). To be noted: C. elegans polyQ-huntingtin mechanosensory neurons, stronger effect = higher value.
The nature of experiment [4]: blockers of cytochrome c efflux from mitochondria – biochemical, purified mitochondria (AID 1603).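 Also: mouse liver mitochondria challenged with calcium chloride; signal normalized to the plate average as 100%.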 The note with it: stronger effect = lower value.
Experiment [5] is described as follows: polyglutamine aggregate formation blockers (AID 1604). The note with it: polyglutamine-induced protein aggregation inhibition assay; stronger effect = higher value; tested at 2.5 µM.
A short description of experiment [6]: glutamate transport activators, MN-1 cells, MN-1 cell line (AID 1612).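 Also: tested at 1 µM final; 0% = mean of DMSO vehicle wells on each plate; positive means more glutamate uptake than control and negative means less.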 The note with it: MN-1 motor neuron cells, stronger effect = higher value.
A short description of experiment [7]: 75Q-TubH aggregate inhibition, S. cerevisiae, yeast (AID 1616). The note with it: S. cerevisiae 75Q-TubH polyglutamine aggregation suppression; stronger effect = higher value.
Experiment [8] in a line: compounds altering viability of human ES cells (AID 493140; call rule not given here;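 also: cells exposed to compounds for four days before counting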). To be noted: human embryonic stem cell survival screen; stronger effect = higher value.
A short description of experiment [9]: galactose survival enhancers in mitochondrial complex I cybrids – cell-based, galactose medium, ATP luminescence, primary screen (AID 1645843;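 active = z-score of at least 1.8 in each of two replicates, scored against plate mean and spread of sample wells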;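 also: positive z means more ATP and so rescue of galactose-driven cybrid death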). To be noted: complex I mutant cybrid cells, 72 h, stronger effect = higher value.
Experiment [10] relates to F380Y/beta1. The experiment is described as follows: BK channel mutant inhibitors and activators – cell-based, U2OS BacMam, thallium flux, beta subunits, selectivity assay, profiling panel (AID 1259406).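 Also: initial slope of Thallos dye fluorescence rise after thallium is added; log ratio against the mean of 0.3% DMSO vehicle wells on the same plate.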 The note with it: U2OS BacMam BK variants, at 30 µM.
Experiment [11] relates to F380Y/beta2Delta. Described as above. The note with it: U2OS BacMam BK variants, at 30 µM.
The subject of experiment [12] is F380Y/beta4. The description is as above. The note with it: U2OS BacMam BK variants, at 30 µM.
In experiment [13] the target is Calcium-activated potassium channel subunit alpha-1 (Homo sapiens) + Leucine-rich repeat-containing protein 26 (Homo sapiens) (UniProt Q12791+Q2I0M4). Described as above. The note with it: U2OS BacMam BK variants, F380Y/Slo1WT/gamma1, at 30 µM.
Chain of Calcium-activated potassium channel subunit alpha-1 (Homo sapiens) + Leucine-rich repeat-containing protein 26 (Homo sapiens) (Q2I0M4 whole entry, looked up, one chain of several): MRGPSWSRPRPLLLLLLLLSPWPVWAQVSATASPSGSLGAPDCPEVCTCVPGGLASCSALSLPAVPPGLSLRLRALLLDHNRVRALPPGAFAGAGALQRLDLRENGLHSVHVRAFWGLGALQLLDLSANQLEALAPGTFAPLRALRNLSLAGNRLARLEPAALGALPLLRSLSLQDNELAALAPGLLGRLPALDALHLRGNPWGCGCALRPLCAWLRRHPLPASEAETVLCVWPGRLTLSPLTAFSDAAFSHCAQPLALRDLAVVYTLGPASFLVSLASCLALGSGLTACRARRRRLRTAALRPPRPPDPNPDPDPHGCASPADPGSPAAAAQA
The test system of experiment [14] is R275C. The description is as above. The note with it: U2OS BacMam BK variants, at 30 µM.
Experiment [15] has as its system R275C/beta1. Described as above. The note with it: U2OS BacMam BK variants, at 30 µM.
Experiment [16] has as its system R275C/beta2Delta. The experiment is described as above. To be noted: U2OS BacMam BK variants, at 30 µM.
Experiment [17] concerns R275C/beta4. Described as above. The note with it: U2OS BacMam BK variants, at 30 µM.
Experiment [18] has as its system R275C/Slo1WT/beta2. The experiment is described as above. The note with it: U2OS BacMam BK variants, at 30 µM.
Experiment [19] in a line: modulation of C. elegans fzo-1 (AID 1259413; call rule not given here;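 also: fzo-1 mutant C. elegans worms in liquid wells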). The note with it: C. elegans fzo-1 modulator screen, mean read-out; stronger effect = higher value.
The test system of experiment [20] is Neuropilin-2 / VEGF-C interaction (human). Kind of experiment: small molecules blocking Neuropilin-2/VEGF-C interaction – biochemical, microplate binding format, z-score (AID 743281; call rule not given here). To be noted: microplate NRP2/VEGF-C binding assay; stronger effect = lower value.

As usually defined, the inhibition is the percentage by which the read-out fell short of the control.

“And” between values parts separate entries of the source, which are not always exact repeats. Equal values may be shown once. For part of these data: Measured potencies and affinities stand elsewhere. The source made the active and inactive calls.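 The calls were made as follows, unless noted: active = thallium flux through the channel raised or lowered by more than 3 SD from vehicle-only wells, actives on both sides; inactive = the rest.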

With `CN[C@@H]1[C@H](O)[C@H](NC)[C@H]2O[C@@]3(O)C(=O)C[C@@H](C)O[C@H]3O[C@@H]2[C@H]1O`, the inhibition in [1] was 16.9%. The score in experiment [2] was 1.49. This compound also displayed a rescue above control in experiment [3] of 0.75. Also, the cytochrome c release ratio in [4] is 0.85. The inhibition of aggregation in [5] turned out to be 14.3%. Moreover, the glutamate uptake change in experiment [6] is -0.34%. In experiment [7], this compound came in with an aggregation suppression score of 1.46. Moreover, the survival in experiment [8] is 3.25 (inactive). Moreover, the z-score in experiment [9] was 0.84 (inactive) and 1 (inactive). Further, the log fold change Tl+ flux was 0.00447 (inactive) in [10]; -0.0192 (inactive) in [11]; 0.0229 (inactive) in experiment [12]; 0.021 (inactive) in experiment [13]; 0.108 (active) in [14]; 0.0857 (inactive) in [15]. Further, the figures for the log fold change Tl+ flux in experiment [16], in experiment [17] and in [18] were -0.00159 (inactive), 0.0437 (inactive) and -0.0137 (inactive), respectively.

With `COc1cc(NC(C)CCCN)c2ncccc2c1` (stereo not given), the inhibition in experiment [1] was determined as 18.8%. Also, the score in [2] worked out at 1.79. In [3], this compound had a rescue above control of 0. For the same compound, the cytochrome c release ratio in experiment [4] turned out to be 0.68. For the same compound, the inhibition of aggregation in experiment [5] came out at 78.1%. Besides, the glutamate uptake change in experiment [6] is -1.37%. Moreover, the aggregation suppression score in experiment [7] is 1.22. The survival in experiment [8] was 5.33 (inactive). Moreover, in experiment [19], the mean signal was 225 (inactive). For the same compound, the z-score in experiment [9] was -1.43 (inactive) and -2.4 (inactive). Besides, the log fold change Tl+ flux was -0.102 (inactive) in experiment [10]; -0.141 (active) in [11]; -0.0853 (inactive) in [12]; -0.0425 (inactive) in experiment [13]; -0.164 (active) in [14]; 0.0817 (inactive) in experiment [15]. Also, the log fold change Tl+ flux in experiment [16] was 0.0117 (inactive); in experiment [17], 0.0128 (inactive); in experiment [18], -0.0635 (inactive).

Turning to `COc1ccc([C@@H]2Sc3ccccc3N(CCN(C)C)C(=O)[C@@H]2OC(C)=O)cc1`, the survival in experiment [8] is 19.4 (inactive). The mean signal in experiment [19] was 243 (inactive). In addition, the log fold change Tl+ flux is 0.0592 (inactive) in [10]; -0.00376 (inactive) in experiment [11]; 0.0311 (inactive) in experiment [12]; 0.0123 (inactive) in experiment [13]; -0.0404 (inactive) in [14]; 0.0836 (inactive) in experiment [15]. Further, the log fold change Tl+ flux was 0.0243 (inactive) in experiment [16], 0.104 (inactive) in [17] and 0.0487 (inactive) in experiment [18].

`CN(C)CC/C=C1\c2ccccc2COc2ccccc21`: the survival in experiment [8] was 18.8 (inactive). Moreover, the mean signal in experiment [19] was 222 (inactive). Also, the z-score in experiment [9] was -0.51 (inactive) and -1.11 (inactive). Besides, the log fold change Tl+ flux is 0.078 (inactive) in experiment [10]; 0.0812 (active) in [11]; 0.0925 (inactive) in [12]; 0.0287 (inactive) in experiment [13]; -0.0142 (inactive) in experiment [14]; 0.119 (active) in experiment [15]. For the same compound, the log fold change Tl+ flux in [16] is 0.0609 (inactive); in experiment [17], 0.0396 (inactive); in experiment [18], -0.0225 (inactive).

For `Nc1nc2ncc(CNc3ccc(C(=O)N[C@@H](CCC(=O)O)C(=O)O)cc3)nc2c(=O)[nH]1`, the inhibition in [1] turned out to be 15.9%. The score in [2] amounted to 1.02. Besides, the rescue above control in [3] is -0.86. The cytochrome c release ratio in [4] was found to be 1.08. Moreover, the inhibition of aggregation in experiment [5] came to 77.8%. For the same compound, in [6], the glutamate uptake change came to 0.74%. Also, in experiment [7], the aggregation suppression score came to 1.14. Besides, the mean signal in experiment [19] was 246 (inactive). The z-score in experiment [9] was -0.64 (inactive). Besides, the log fold change Tl+ flux was -0.0026 (inactive) in experiment [10]; -0.000783 (inactive) in [11]; 0.025 (inactive) in [12]; -0.00611 (inactive) in experiment [13]; -0.0335 (inactive) in [14]; 0.00862 (inactive) in experiment [15]. Moreover, the log fold change Tl+ flux was 0.0304 (inactive) in [16], -0.0613 (inactive) in experiment [17] and -0.0318 (inactive) in experiment [18].

Turning to `Cn1c(=O)c2[nH]cnc2n(C)c1=O`, the inhibition in experiment [1] is 9.69%. Besides, the score in [2] was 1.11. In experiment [3], this compound registered a rescue above control of 1.91. Further, the cytochrome c release ratio in [4] is 0.95. The compound also displayed an inhibition of aggregation in experiment [5] of 68.2%. Also, in [6], the glutamate uptake change is -19.2%. The same compound displayed an aggregation suppression score in [7] of 0.779. Also, the survival in experiment [8] is 4.08 (inactive) and 2.17 (inactive). Also, the mean signal in [19] was 256 (inactive). In addition, the z-score in experiment [9] was 0.425 (inactive) and 0.475 (inactive) and 0.2 (inactive). Also, the log fold change Tl+ flux was 0.00494 (inactive) in experiment [10]; -0.0514 (inactive) in [11]; -0.00644 (inactive) in [12]; -0.0341 (inactive) in experiment [13]; 0.000907 (inactive) in experiment [14]; 0.0503 (inactive) in [15]. Moreover, the log fold change Tl+ flux was -0.00245 (inactive) in [16], 0.0294 (inactive) in experiment [17] and 0.0554 (inactive) in [18].

On to `COc1cc([C@@H]2c3cc4c(cc3[C@H](O)[C@H]3COC(=O)[C@H]23)OCO4)cc(OC)c1OC`, for which the survival in experiment [8] is 0.917 (inactive). Moreover, the mean signal in experiment [19] is 221 (inactive). In experiment [9], the z-score was 0.5 (inactive). In addition, the log fold change Tl+ flux in [10] is 0.00363 (inactive); in experiment [11], 0.00366 (inactive); in experiment [12], 0.0253 (inactive); in experiment [13], 0.0135 (inactive); in [14], -0.0185 (inactive); in experiment [15], 0.0124 (inactive). The figures for the log fold change Tl+ flux in experiment [16], in experiment [17] and in [18] were 0.0291 (inactive), 0.0119 (inactive) and 0.00946 (inactive), respectively.

Take `C[C@]12C=CC(=O)C=C1CC[C@@H]1[C@@H]2C(=O)C[C@@]2(C)[C@H]1CC[C@]2(O)C(=O)CO`: in experiment [8], the survival was 15.9 (inactive). In addition, in experiment [9], the z-score is 0.315 (inactive) and 0.45 (inactive). In addition, the log fold change Tl+ flux in experiment [10] was 0.00863 (inactive); in [11] it was 0.0137 (inactive); in experiment [12], 0.000343 (inactive); in experiment [13], -0.00874 (inactive); in experiment [14], -0.0236 (inactive); in experiment [15], -0.0318 (inactive). The log fold change Tl+ flux was 0.028 (inactive) in [16], -0.00291 (inactive) in experiment [17] and -0.00226 (inactive) in experiment [18].

For `CC(C)C1CCC(C(=O)N[C@H](Cc2ccccc2)C(=O)O)CC1` (stereo not given in full), the results for the z-score in experiment [20] and in experiment [9] were -0.458 (inactive) and -0.11 (inactive), respectively. Further, the mean signal in [19] was 221 (inactive). The log fold change Tl+ flux in experiment [10] was 0.0965 (inactive); in [11] it was 0.0541 (inactive); in [12], 0.075 (inactive); in experiment [13], 0.0401 (inactive); in [14] it was -0.00833 (inactive); in [15], 0.0383 (inactive). Moreover, the log fold change Tl+ flux in experiment [16] is 0.0438 (inactive); in experiment [17], 0.0835 (active); in experiment [18], 0.0201 (inactive).

`CC(=O)OCC[N+](C)(C)C`: in experiment [1], the inhibition was determined as 26.2%. The same compound showed a score in [2] of 1.05. This compound registered a rescue above control in experiment [3] of 5.33. The cytochrome c release ratio in experiment [4] turned out to be 1.31. The compound also showed an inhibition of aggregation in experiment [5] of 74.9%. Moreover, the glutamate uptake change in experiment [6] is -18.6%. In addition, the aggregation suppression score in experiment [7] was 1.22. Moreover, the mean signal in experiment [19] is 251 (inactive). Also, in experiment [9], the z-score is 1.64 (inactive) and 0.235 (inactive). In addition, the log fold change Tl+ flux was 0.000642 (inactive) in experiment [10]; -0.0134 (inactive) in [11]; -0.0182 (inactive) in experiment [12]; 0.00764 (inactive) in [13]; -0.00869 (inactive) in experiment [14]; -0.00581 (inactive) in experiment [15]. Also, the log fold change Tl+ flux in experiment [16] is -0.00325 (inactive); in experiment [17] it was 0.0607 (inactive); in experiment [18] it was 0.0039 (inactive).
